Screens deposited in PubChem BioAssay by The Scripps Research Institute Molecular Screening Center.
CHRM1 antagonist: antagonists of human M1 muscarinic receptor; P11229; inhibition, % at 3 µM; AID 588852; CHO-K1 hM1, Fluo-8 calcium fluorescence, ACh EC80 antagonist; 360,000 compounds, 1.3% hits;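 active means percent inhibition above its own plate's cutoff, namely the mean of that plate's compound wells plus 3 SD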;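 further: peak over basal fluorescence ratio during 140 s after agonist addition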
Target sequence (P11229 whole entry, looked up): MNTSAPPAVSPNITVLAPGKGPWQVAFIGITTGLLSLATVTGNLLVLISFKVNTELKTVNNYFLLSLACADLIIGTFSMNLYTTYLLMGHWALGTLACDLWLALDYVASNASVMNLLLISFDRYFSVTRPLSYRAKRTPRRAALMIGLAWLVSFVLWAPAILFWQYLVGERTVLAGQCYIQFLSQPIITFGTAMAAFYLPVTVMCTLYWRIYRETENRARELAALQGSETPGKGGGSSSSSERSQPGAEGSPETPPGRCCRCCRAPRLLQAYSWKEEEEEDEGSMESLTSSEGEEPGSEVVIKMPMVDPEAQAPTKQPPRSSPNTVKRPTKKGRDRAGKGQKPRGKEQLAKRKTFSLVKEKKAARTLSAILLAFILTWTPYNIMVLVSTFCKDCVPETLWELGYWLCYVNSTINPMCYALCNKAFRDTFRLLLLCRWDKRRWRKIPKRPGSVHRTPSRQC
CHRM1 agonist: activates human CHRM1 receptor; P11229; CHO-K1 hM1, Fluo-8 calcium fluorescence, agonist mode; 0% DMSO, 100% acetylcholine EC100; activation, % at 3 µM; 360,000 compounds, 0.33% hits; AID 588814;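 active means activation above the run's mean compound activation plus 3 SD, cut at about 16% in these data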;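 further: peak over basal fluorescence ratio within a 140 s kinetic read after compound addition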
CHO-K1 Ca antag: M1 antagonist counterscreen hit in parental CHO-K1 cells | inhibition, % at 3 µM | ATP-induced calcium, Fluo-8 fluorescence | 360,000 compounds, 0.6% hits;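 active means inhibition above a per-plate cutoff, the plate's mean sample inhibition plus 3 SD, cut at about 24% in these data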
M1 PAM parental: nonselective activator or artifact in parental CHO-K1 calcium assay; ATP EC20, Fluo-8 calcium fluorescence; 0% at ATP EC20, 100% at ATP max; AID 602247; activation, % at 3 µM; 360,000 compounds, 0.02% hits;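 active means activation above the run cutoff, the mean activation of all test compounds plus 3 SD, cut at about 40% in these data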;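 further: peak over basal fluorescence ratio in a 140 s read after ATP addition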
M1 ag parental: nonselective activator or artifact in parental CHO-K1 cells. Fluo-8 calcium fluorescence; scaled to maximal ATP response, vehicle zero. activation, % at 3 µM. 360,000 compounds, 0.48% hits. AID 602248; in the data active means activation above about 15%;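 further: untransfected CHO-K1 host cells lacking M1 receptor as counterscreen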
CHRM1 PAM: human CHRM1 positive allosteric modulation; P11229; 360,000 compounds, 0.088% hits; activation, % at 3 µM; CHO-K1 hM1, Fluo-8 calcium fluorescence, ACh EC20; 0% = ACh EC20, 100% = maximal ACh; AID 588819; in the data active means activation above about 19%, passing the limit was not always enough
Large screens that a line does not name were inactive. Shown are actives, neighbours in structure and some others; about 2.4% of the full set was active somewhere.

O=C(CSc1nnc(NC2CCCCC2)s1)Nc1ccc2c(c1)C(=O)c1ccccc1C2=O	none
CN(C)S(=O)(=O)c1cccc(NC(=O)c2ccc(OC(F)(F)F)cc2)c1	M1 ag parental 19
CCN1CCN(CCCNC(=O)C2CCN(c3nnc(-n4cccc4)s3)CC2)CC1	none
CCOC(=O)C1CCCN(C(=O)/C(=C/c2ccco2)NC(=O)c2ccccc2)C1 (configuration not stated)	CHRM1 agonist 48
NC(=O)c1ccsc1NC(=O)COC(=O)Cc1c[nH]c2ccccc12	none
O=C(CCN1C(=O)/C(=C/c2ccccc2)SC1=S)NCCCN1CCOCC1	none
COc1cc(SC)ccc1C(=O)NCCc1c[nH]c2ccccc12	none
CCOC(=O)C1CCCN(C(=O)Cc2ccc(OC)c(OC)c2)C1 (configuration not stated)	none
Cc1ccc(S(=O)(=O)N2CCC(C(=O)Nc3ccc(C(C)C)cc3)CC2)cc1	none
CCCn1nnnc1SCC(=O)N1C(C)CCCC1C (configuration not stated)	none
S=C(NCc1ccc(Cl)cc1)Nc1ccncc1	CHRM1 antagonist 44, CHO-K1 Ca antag 31, M1 ag parental 21
COc1ccc(CCNC(=O)C2CCC(=O)N(CCc3ccc(OC)cc3)C2)cc1 (configuration not stated)	none
O=C(CN1CCN(c2ccccc2F)CC1)c1ccc(O)c(O)c1	none
COc1ccc(N=Nc2nc3ccc(Br)cc3n2C)cc1	CHRM1 agonist 17, M1 ag parental 18
COc1ccc(S(=O)(=O)c2cnc3ccc(OC)cc3c2N2CCC3(CC2)OCCO3)cc1	CHRM1 antagonist 28
CCN(Cc1ccccc1)c1ccc(/C=N/N2CCOCC2)cc1	CHO-K1 Ca antag 27
N#C/C(=C/c1ccc(-c2ccc(S(N)(=O)=O)cc2)o1)c1nc2ccccc2s1	CHRM1 antagonist 59.8, CHRM1 agonist 54.3, CHO-K1 Ca antag 40.6, M1 ag parental 29.6
CCOC(=O)C1=CCN(S(=O)(=O)c2ccccc2C)C1c1ccc(Br)cc1 (configuration not stated)	none
CCC1CCCCN1CCCNC(=O)C1CCC(CNS(=O)(=O)c2c(C)cc(C)cc2C)CC1 (configuration not stated)	CHRM1 antagonist 63, CHO-K1 Ca antag 24
Cc1c(C(=O)NN)[nH]c2ccc([N+](=O)[O-])cc12	M1 ag parental 26
CCCCn1c(N)c(N(CCOC)C(=O)c2ccc3c(c2)C(=O)N(c2ccccc2C)C3=O)c(=O)[nH]c1=O	CHRM1 antagonist 33.0
C/C(=N\NC(=O)c1ccc2c(c1)OCCO2)c1ccccc1	none
Fc1cccc(Nc2c3c(nc4ccccc24)CCC3)c1	none
COc1ccc(-c2ccc(SCc3cccnc3)nn2)cc1OC	none
Cc1cccc(NC(=O)Cn2cc(C=O)c3ccccc32)c1	none
O=C(CSc1nnc(COc2ccccc2F)n1-c1ccccc1)NC1CCS(=O)(=O)C1 (configuration not stated)	CHO-K1 Ca antag 27.7
CCC1CCCCN1CCCNC(=O)Cn1nc(C)n2nc(-c3ccccc3)cc2c1=O (configuration not stated)	none
Cc1c(N2C(=O)/C(=C\C3CC=CCC3)SC2=S)c(=O)n(-c2ccccc2)n1C (configuration not stated)	CHRM1 antagonist 62
COc1ccc(CN2C(=O)NC3(CCCc4ccccc43)C2=O)cc1F (configuration not stated)	none
O=C(Nc1ccc(F)c(Cl)c1)NC1CC1	none
CCC1CCCCN1CCCNC(=O)CSc1nc2nc(C)c(Cc3ccccc3Cl)c(C)n2n1 (configuration not stated)	CHRM1 antagonist 51
COc1ccc(CCNC(=O)c2cc(=O)c3cc(C)ccc3o2)cc1OC	M1 ag parental 17
CCOC(=O)CSc1cc(C)nc2ccc(OC)cc12	CHO-K1 Ca antag 24
CCOC(=O)C1=CCN(S(=O)(=O)c2ccc(F)cc2)C1c1cccc(C)c1 (configuration not stated)	none
Cc1cc(C)cc(C(=O)OCC(=O)Nc2cccc(S(=O)(=O)NC3=NCCCCC3)c2)c1	CHO-K1 Ca antag 24
Cc1ccccc1-c1nc2ccccc2c(=O)o1	CHO-K1 Ca antag 36
C[C@@H]1ON(C2CCCCC2)[C@H]2c3nc4ccccc4n3C[C@@H]12	none
OCCN(Cc1cccnc1)Cc1ccccn1	CHRM1 antagonist 59
COc1ccc(OC)c(C(=O)N2CCC(C(=O)c3ccc(F)cc3)CC2)c1	CHO-K1 Ca antag 24
Cc1cn([C@@H](CCCCNC(=O)OC(C)(C)C)C(=O)NCCCCCCCCCCC(=O)N2CCN(C(=O)OC(C)(C)C)CC2)nn1	CHRM1 antagonist 44, M1 ag parental 16
CCC1CCCCN1CCCNC(=O)Cn1c2ccccc2c2nc(=O)cc(C)n21 (configuration not stated)	none
Cc1ccccc1C(=O)NCC(=O)N1CCN(C/C=C/c2ccccc2)CC1	CHRM1 antagonist 33, CHRM1 agonist 23
O=C(Nc1ccc(F)cc1)Nc1cnccn1	none
CCOC(=O)C1(Cc2ccccc2)CCCN(Cc2cnn(CC)c2)C1 (configuration not stated)	none
CCN1CCN(c2ccc(S(=O)(=O)N3CCOCC3)cc2NC(=O)c2ccccc2OC(F)F)CC1	CHRM1 agonist 20
Cc1ccc(C(=O)Nn2c(N)c(S(=O)(=O)c3ccc(C)cc3)c3nc4ccccc4nc32)cc1	CHRM1 antagonist 20.4
CC(=NNC(=O)c1ccncc1)c1ccc2ccccc2c1O	CHRM1 agonist 70, M1 ag parental 69
COc1cc(CN2CCCC(C(=O)c3ccc(C(C)(C)C)cc3)C2)cc(OC)c1O (configuration not stated)	none
CC(C)N1CCC(N2CCN(Cc3ccc(-c4ccc(Cl)cc4)o3)CC2CCO)CC1 (configuration not stated)	none
COc1ccc(OCc2cc(C(=O)NCCN3CCCc4ccccc43)no2)c(Cl)c1	CHRM1 antagonist 53
CC1CCCCN1CCn1cnc2c([nH]c3ccccc32)c1=O (configuration not stated)	none
Cc1ccccc1-c1cc2c(nn1)-c1ccccc1C2=O	CHO-K1 Ca antag 25
CCOc1ccc(C(C(=O)NC2CCCC2)N(CCCO)C(=O)c2ccc(-c3ccccc3)[nH]2)cc1 (configuration not stated)	none
COc1ccc(NC(=S)N(CCCN2CCCCC2)Cc2cccs2)cc1	CHRM1 antagonist 59
c1ccc(CCNc2c3c(nc4ncnn24)CCC3)cc1	M1 ag parental 21
